# Measured values as given in ChEMBL document CHEMBL1157539, “Thousands of chemical starting points for antimalarial lead identification” (Nature, 2010).
# Tests used:
# Assay type in all cases: functional
# Plasmodium falciparum [1] = assay: GSK_TCMDC: Inhibition of Plasmodium falciparum 3D7 in whole red blood cells, using parasite LDH activity as an index of growth. Test compounds present at 2uM
# Plasmodium falciparum [2] = assay: GSK_TCMDC: Inhibition of Plasmodium falciparum Dd2 in whole red blood cells, using parasite LDH activity as an index of growth. Test compounds present at 2uM
# HepG2 = assay: GSK_TCMDC: Percent inhibition of human HepG2 cell line. Test compounds present at 10uM.
Structure (SMILES),Inhibition (Plasmodium falciparum [1]) [%],Inhibition (Plasmodium falciparum [2]) [%],Inhibition (HepG2) [%]
O=C(Nc1cccc(-c2ccc(-c3nc4cc(F)ccc4[nH]3)cc2)c1)c1cccnc1,100,92,27
Cc1ccccc1C1CCN(c2ccc(C(=O)NC3CC3)cn2)CC1.O=C(O)C(F)(F)F,95,95,17
COc1ccc(C(C(=O)NC2CCN(C[C@H](O)c3ccnc4ccc(OC)cc34)CC2)N2CCc3ccccc3C2)cc1 (stereo not given in full),96,30,19
NCCNc1ccnc2cc(Cl)ccc12,100,54,9
NC(Cc1cccc(I)c1)C(=O)NCC1CCCO1.O=C(O)C(F)(F)F (stereo not given),98,50,52
COc1ccc2nccc(NC(=O)C3(O)CCC(NCc4ccc5c(c4)NCCS5)CC3)c2n1.Cl (stereo not given),93,64,1
Cc1cccc2nc(-c3ccc(-c4cccc(CNCc5cnn(-c6ccccc6)n5)c4)s3)[nH]c12.O=C(O)C(F)(F)F,98,58,40
Cl.Nc1c(I)cc(C(=O)Nc2ccc3nc4c(c(N)c3c2)CCCC4)cc1I,100,99,40
CCOc1cc(Cl)c(C(C)NC(=O)c2cccc(OC)c2)cc1OCC (stereo not given),98,92,29
O=C(Nc1cccc(-c2cccc(-c3nc4cc(C(F)(F)F)ccc4[nH]3)c2)c1)Nc1ccc(F)c(F)c1F,99,100,71
CCOC(=O)c1c(CN2CCCC2)n(-c2ccccc2)c2cc(Br)c(O)cc12,83,53,0
COc1ccc2nccc(N3CCC(SCCNCc4ccc5c(n4)NC(=O)CS5)C3)c2n1.Cl (stereo not given),95,100,34
CCCC(CNCc1cccc(OC(F)(F)F)c1)CNc1cc(=O)c2ccccc2[nH]1 (stereo not given),100,95,0
Cc1cccc2nc(-c3ccc(-c4ccc(CN5CCCCC5)cc4)cc3)[nH]c12.O=C(O)C(F)(F)F,100,99,27
Cc1cccc2nc(-c3cccc(-c4cccc(CNCc5cccc(N)c5)c4)c3)[nH]c12.O=C(O)C(F)(F)F,100,73,14
COc1ccc(NC(=O)[C@H](Cc2ccccc2)Nc2cc(C)nc(NCCc3ccccc3)n2)cc1.O=C(O)C(F)(F)F,98,83,6
Fc1cccc(COc2ccc(Nc3ncnc4sc(C#Cc5ncc[nH]5)cc34)cc2Cl)c1,100,95,55
CC1(C)NC(N)=NC(=N)N1OCOc1cc(Cl)c(Cl)cc1Cl.Cl,96,98,66
C=C[C@H]1CN2CC[C@H]1C[C@H]2[C@H](O)c1ccnc2ccc(OC)cc12.O.O=S(=O)(O)O,97,22,0
COc1ccc(Cn2c(Nc3cccc(C(F)(F)F)c3)nc3ccc(C(=O)NCCN4CCCC4)cc32)cc1Cl,100,6,14
Cc1[nH]c(C)c(-c2ccc(Oc3ccc(F)cc3)cc2)c(=O)c1Cl,99,98,14
CCCOc1ccc(C=C(CC(=O)O)c2nc3ccccc3s2)cc1OCC,89,84,7
N=C(N)NC(=O)Nc1cc(Cl)c(Br)c(Cl)c1,100,100,6
Cl.O=C(Nc1ccccc1Br)N[C@@H]1CCN(c2ccnc3ccccc23)C1,91,90,25
Cl.Cn1c(/C=C/C(=O)NC2CCC(CCN3CCc4ccc(C#N)cc4CC3)CC2)cc2ccccc21 (stereo not given),100,29,15
O=C(Nc1ccc(-c2ccc(-c3nc4cc(C(F)(F)F)ccc4[nH]3)s2)cc1)c1ccoc1,94,54,9
CCCCOC(=O)c1ccc(NC(=O)Nc2ccc(Cn3ncc(N4CCCNCC4)c(Cl)c3=O)cc2)cc1.O=C(O)C(F)(F)F,92,74,2
Cl.O=C(NCCCCN1CCC(c2ccc3c(c2OCCO)CCCC3)CC1)c1ccc2oc(-c3ccc(C(F)(F)F)cc3)cc2c1,93,56,54
Br.NC1=NC2(CCCCC2)N(OCCCCCCC2CCCCC2)C(N)=N1,97,49,77
Nc1c2c(nc3ccc(C(=O)Nc4ccc(Br)cc4)cc13)CCCC2,100,99,40
